We go through 19 compounds from PubChem BioAssay.

SMILES strings stand for the structures. Results filed as inconclusive are left out. Active and inactive are the calls of the source. Unless noted, cut-off not given; nearly all actives show AC50 up to about 26 µM.

Usually AC50 stands for the concentration giving half of the maximal activity seen. As a reminder, the IC50 is the concentration that inhibits the measured activity by half.

The nature of assay [1]: viability loss in pontine glioma line – cell-based, SU-DIPG-XVII, MIPE5.0, CellTiter-Glo, qHTS, dose response (AID 1347060).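 On AC50: cells exposed to compound for 48 hours before viability readout.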 The conditions noted are these: CellTiter-Glo ATP luminescence. On the technique in general: In ATP-based viability assays light output follows the ATP content of the culture.
A short description of assay [2]: viability loss in pontine glioma line – cell-based, SU-DIPG-XIII, MIPE4.0, CellTiter-Glo, qHTS, dose response (AID 1347061; cut-off not given, nearly all actives have AC50 up to about 37 µM;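 further: cells exposed to compound for 48 hours before readout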). The conditions noted are these: CellTiter-Glo ATP luminescence.
Assay [3] is described as follows: viability loss in pontine glioma line – cell-based, JHH-DIPG-1, MIPE4.0, CellTiter-Glo, qHTS, dose response (AID 1347062; cut-off not given, nearly all actives have AC50 up to about 27 µM;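 on AC50: cells exposed to compound for two days before readout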). The note with it: JHH-DIPG-1 viability, CellTiter-Glo ATP luminescence.
Assay [4] can be described thus: viability loss in pontine glioma line – cell-based, SU-DIPG-IV, MIPE4.0, CellTiter-Glo, qHTS, dose response (AID 1347063; cut-off not given, nearly all actives have AC50 up to about 30 µM;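 further: compound exposure lasted 48 hours before the viability readout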). The conditions noted are these: CellTiter-Glo ATP luminescence.
A short description of assay [5]: growth inhibition of DIPG cells – cell-based, MIPE4.0 library, CellTiter-Glo luminescence, qHTS (AID 1347066; cut-off not given, nearly all actives have AC50 up to about 30 µM;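 further: cells exposed to compound for 48 hours before readout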). The note with it: SU-DIPG-VI viability, CellTiter-Glo ATP luminescence.
Assay [6] in a line: JHH-DIPG-1 glioma cell viability, MIPE5.0 library, CellTiter-Glo luminescence, qHTS (AID 1347067).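 Further: cells exposed to compound for 48 hours before readout.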 The conditions noted are these: JHH-DIPG-1 glioma viability, CellTiter-Glo ATP luminescence.
Assay [7] is described as follows: growth inhibition of DIPG cells – cell-based, MIPE5.0 library, qHTS (AID 1347068; cut-off not given, nearly all actives have IC50 up to about 30 µM;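 on IC50: cells exposed to compound for 48 hours before viability readout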). The conditions noted are these: SU-DIPG-XXV viability. (Quantitative high-throughput screening tests each substance at several concentrations.)
A short description of assay [8]: viability loss in pontine glioma line – cell-based, SU-DIPG-XIII, MIPE5.0, CellTiter-Glo, qHTS, dose response (AID 1347064; cut-off not given, nearly all actives have AC50 up to about 23 µM;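 on AC50: cells exposed to compound for 48 hours before the viability read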). The note with it: CellTiter-Glo ATP luminescence.
Assay [9] can be described thus: viability loss in pontine glioma line – cell-based, SU-DIPG-XXV, MIPE5.0, CellTiter-Glo, qHTS, dose response (AID 1347065).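 Further: cells exposed to compound for 48 hours before ATP readout.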 The conditions noted are these: CellTiter-Glo ATP luminescence.
The nature of assay [10]: viability loss with induced miR-34 in A549 – imaging, A549 dox-inducible miR-34, nuclei and caspase counts, primary screen (AID 1347080;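 active means compounds whose cell count with miR-34 switched on is under 0.7 times the count with it off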). The note with it: A549 miR-34 inducible, Hoechst nuclei count, 48 h.
A short description of assay [11]: MELAS cybrid and Rieske KO viability enhancers – cell-based, MELAS cybrids, Rieske KO mouse fibroblasts, CellTiter-Glo, primary screen (AID 1508586;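 active means mean z-score across replicates of 1.96 or higher in either the MELAS or the Rieske mutant cell line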;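 further: z relative to plate mean and SD of compound and empty wells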). The note with it: low glucose.
Assay [12] in a line: compounds altering HSF1 focus formation in cells – imaging, Selleck Cancer Library (AID 1347162; in the data active means plate-normalised HSF1 focus index below about 0.46). The conditions noted are these: human cells, HSF1 nuclear foci imaging, at 10 µM; SSMD: measured here: HSF1 foci SSMD mean; cell count: measured here: cell number; plate-normalised HSF1 focus index: stronger effect = lower value.
[13] abbreviates: stronger effect = lower value, cell number ratio, induced over uninduced.
The mark [14] stands for this setting: measured here: relative caspase fold change +Dox/-Dox.
[15] abbreviates: measured here: total cells with miR-34 induction, stronger effect = lower value.
Setting [16] is: measured here: total cells without miR-34 induction.
Where [17] appears, read: MELAS cybrid survival, CellTiter-Glo 48 h, stronger effect = higher value.
Setting [18] is: Rieske KO mouse fibroblast survival, CellTiter-Glo 72 h.

Regarding `COc1cc2c(cc1-c1c(C)noc1C)ncc1[nH]c(=O)n([C@H](C)c3ccccn3)c12`, the result in assay [1], in assay [6] and in assay [7] was inactive. Further, the AC50 is 10.5 µM (active) in assay [2], 23.5 µM (active) in [3], 13.2 µM (active) in assay [4] and 4.18 µM (active) in assay [5].

Turning to `O=C(Nc1ncc(-c2cc(C(F)F)nn2-c2c(Cl)cccc2Cl)s1)C1CC1`, the AC50 was 0.833 µM (active) in assay [1]; 13.2 µM (active) in assay [2]; 0.662 µM (active) in assay [3]; 2.35 µM (active) in assay [8]; 1.05 µM (active) in [9]; 5.26 µM (active) in [5]. Besides, the AC50 in assay [6] was 1.32 µM (active). For the same compound, the IC50 in [7] was 1.18 µM (active).

As for `C[C@@H]1C(=O)OC2[C@H](O)[C@]34[C@H]5C[C@@H](C(C)(C)C)[C@]36[C@@H](OC(=O)[C@@H]6O)O[C@@]4(C(=O)O5)[C@]21O` (some centres not stated), the call in assay [1], in assay [2], in assay [3], in [8], in assay [9] and in assay [5] was inactive. Moreover, the outcome in assay [6] and in [7] was inactive.

In the case of `Cc1c(Cn2c(C)nc3c(C(=O)O)cc(N4CCOCC4)cc32)cccc1C(F)(F)F`, the call in [1], in assay [2], in assay [3], in assay [8], in [9] and in assay [5] was inactive. In addition, the compound was called inactive in assay [6] and in assay [7]. The fold change in assay [10] (setting [13]) was 0.907 (inactive); in assay [10] (setting [14]) it was 0.358. Besides, the figures for the cell count in assay [10] (setting [15]) and in [10] (setting [16]) were 8050 and 8880, respectively. Also, the values for the z-score in assay [11] (setting [17]) and in assay [11] (setting [18]) were -0.351 (inactive) and 0.912, respectively.

Consider `CN(C)C(=O)c1ccc(S(=O)(=O)c2ccc(NC(=O)[C@@](C)(O)C(F)(F)F)c(Cl)c2)cc1`, for which the compound was called inactive in assay [1], in assay [2], in assay [3] and in assay [6].

In the case of `Cc1cc(Nc2cc(N3CCN(C)CC3)nc(Sc3ccc(NC(=O)C4CC4)cc3)n2)n[nH]1`, the AC50 in [1] was 2.95 µM (active); in [2], 18.7 µM (active); in assay [4] it was 2.96 µM (active); in assay [8] it was 6.61 µM (active); in assay [9] it was 0.332 µM (active); in [6] it was 10.5 µM (active). For the same compound, the IC50 in [7] was 8.33 µM (active). In addition, the results for the fold change in [10] (setting [13]) and in [10] (setting [14]) were 0.993 (inactive) and 0.793, respectively. The cell count in assay [10] (setting [15]) is 1560; in assay [10] (setting [16]), 1580; in assay [12] it was 6720. For the same compound, the SSMD in assay [12] is -0.956. The plate-normalised HSF1 focus index in assay [12] is 0.958 (inactive). Besides, the z-score in assay [11] (setting [17]) was 2.79 (active); in [11] (setting [18]), 1.15.

With `NC1(C(=O)N[C@@H](CCO)c2ccc(Cl)cc2)CCN(c2ncnc3[nH]ccc23)CC1`, the AC50 in assay [1] was 14.8 µM (active); in [2], 14.8 µM (active); in assay [4], 0.662 µM (active); in [8], 1.48 µM (active); in assay [9], 2.09 µM (active). In addition, the IC50 in assay [7] is 3.72 µM (active).

Take `CC(=O)Nc1ccc([C@H](C)C(=O)Nc2ncc(C(C)C)s2)cc1`: the half-maximal activity concentration (AC50) in assay [1] was 0.934 µM (active); in [2] it was 4.69 µM (active); in [4], 2.64 µM (active); in assay [8], 2.95 µM (active); in [9] it was 1.86 µM (active); in assay [6] it was 3.32 µM (active). Moreover, the IC50 in assay [7] was 2.95 µM (active).

Regarding `C[C@@]1(C(=O)Nc2ccc(F)nc2)CCCN1c1nc(Nc2cc(C3CC3)[nH]n2)c2cccn2n1`, the concentration at half-maximal activity (AC50) is 0.263 µM (active) in assay [1]; 7.43 µM (active) in assay [2]; 0.0833 µM (active) in [4]; 0.0209 µM (active) in assay [8]; 0.0132 µM (active) in assay [9]; 0.186 µM (active) in assay [6]. The IC50 in [7] was 0.0742 µM (active).

With `Cc1cc(Nc2nc(N[C@@H](C)c3ccc(F)cc3)c(C#N)cc2F)n[nH]1`, the concentration at half-maximal activity (AC50) in assay [1] was 0.934 µM (active); in assay [2], 20.9 µM (active); in [4], 5.9 µM (active); in assay [8], 4.68 µM (active); in assay [9], 1.32 µM (active); in assay [5] it was 23.5 µM (active). Moreover, in [6], the AC50 was 5.9 µM (active). Moreover, the concentration for half-maximal inhibition (IC50) in [7] is 5.25 µM (active).

In the case of `CNC(=O)c1ccc2cc(C3(O)CCn4cncc43)ccc2c1` (configuration not stated), the result in assay [1], in assay [2], in [3], in assay [8], in assay [5] and in assay [6] was inactive. Besides, the compound was called inactive in [7]. Further, the fold change in [10] (setting [13]) was 0.927 (inactive); in assay [10] (setting [14]), 0.607. The cell count came to 8020 in assay [10] (setting [15]) and 8650 in assay [10] (setting [16]). Also, the z-score was 0.566 (inactive) in assay [11] (setting [17]) and -0.147 in assay [11] (setting [18]).

With `O=C1CCCC2=C1C(c1[nH]ncc1Cl)N=C(Nc1nc3ccccc3o1)N2` (configuration not stated), the compound was classed as inactive in assay [1], in assay [2], in assay [3], in [5], in assay [6] and in [7].

With `CCNC(=O)[C@H]1O[C@@H](n2cnc3c(N)nc(NCCc4ccc(CCC(=O)O)cc4)nc32)[C@H](O)[C@@H]1O`, the result in assay [1], in assay [2], in assay [3], in assay [9], in [5] and in [6] was inactive. The compound was called inactive in assay [7].

Consider `C=C1CCC2[C@](C)(CO)C(O)CC[C@]2(C)C1C/C=C1/C(=O)OCC1O` (some centres not stated), for which the AC50 in assay [1] is 16.6 µM (active); in [8], 16.6 µM (active); in [9], 13.2 µM (active); in assay [6], 13.2 µM (active). Moreover, the compound was classed as inactive in [2], in assay [4] and in assay [5].

As to `COc1cccc(OC)c1-c1cc(C(=O)NC2(C(=O)O)C3CC4CC(C3)CC2C4)nn1-c1ccnc2cc(Cl)ccc12` (configuration not stated), the AC50 in assay [1] was 14.8 µM (active); in assay [9], 18.6 µM (active). Further, the call in assay [2], in assay [3], in [5] and in [7] was inactive.

On to `Cn1cnc2c(F)c(Nc3ccc(Br)cc3F)c(C(=O)NOCCO)cc21`, for which the AC50 is 3.72 µM (active) in assay [1]; 4.18 µM (active) in assay [2]; 6.62 µM (active) in assay [3]; 5.25 µM (active) in assay [9]; 0.833 µM (active) in assay [6]. Further, the outcome in assay [5] was inactive. For the same compound, the fold change is 0.958 (inactive) in assay [10] (setting [13]) and 0.664 in [10] (setting [14]). For the same compound, the values for the cell count in [10] (setting [15]) and in assay [10] (setting [16]) were 4350 and 4540, respectively. Moreover, the z-score in assay [11] (setting [17]) was 0.0149 (inactive); in assay [11] (setting [18]), -0.207.

As for `Cc1cccc(-c2[nH]c(C(C)(C)C)nc2-c2ccc3c(c2)OCO3)n1`, the AC50 is 3.72 µM (active) in assay [1]; 0.526 µM (active) in assay [2]; 6.62 µM (active) in assay [4]; 2.63 µM (active) in assay [8]; 2.95 µM (active) in assay [9]; 1.18 µM (active) in [6]. Further, the IC50 in assay [7] is 3.72 µM (active). In addition, the fold change in assay [10] (setting [13]) is 0.974 (inactive); in assay [10] (setting [14]), 0.464. In addition, the cell count in [10] (setting [15]) is 3490; in [10] (setting [16]) it was 3590. Further, the z-score in assay [11] (setting [17]) is -0.251 (inactive); in assay [11] (setting [18]), -1.59.

Consider `Cc1nc(NC(=O)N2CCC[C@H]2C(N)=O)sc1-c1ccnc(C(C)(C)C(F)(F)F)c1`, for which the AC50 in assay [1] was 5.9 µM (active); in assay [2] it was 1.87 µM (active); in assay [4], 1.05 µM (active); in assay [8], 4.68 µM (active); in assay [9] it was 3.32 µM (active); in [5] it was 1.66 µM (active).

For the compound `c1cc(-c2sc(-c3ccncc3)c(-c3ccncc3)c2-c2ccncc2)ccn1`, the compound was called inactive in assay [1], in assay [2], in assay [3], in assay [9], in [5] and in [6]. The outcome in assay [7] was inactive.
